An excerpt weighted towards active compounds, which were near 0.74% of everything screened.
Redox H2O2 prof: compounds producing H2O2 with reducing agent – biochemical, NIH compound library profiling, artefact control for MLSCN library redox annotation, primary screen; DTT-dependent redox cycling H2O2, phenol red/HRP absorbance; 100% = 100 µM peroxide control, 0% = buffer; activation, % at 10 µM; actives 0.03% (n = 200,000);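 active = activation of at least 50% relative to the plate's high and low controls in the primary single-dose screen; inactive = activation below 50%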;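 note: compound incubated with DTT at 0.8 mM final as the reducing agent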
LYPLA2 inh: counter-screen for PME1 inhibitors: inhibitors of human LYPLA2; actives 0.38% (n = 320,000); O95372; AID 2177; inhibition, % at 5.9 µM; recombinant LYPLA2, FP-Rh probe fluorescence polarization;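 active = inhibition above the screen-wide mean plus 3 SD, limit set per campaign, cut at about 26% in these data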;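 note: 0% = LYPLA2 with DMSO and 100% = wells lacking LYPLA2 enzyme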
Target sequence (O95372 whole entry, looked up): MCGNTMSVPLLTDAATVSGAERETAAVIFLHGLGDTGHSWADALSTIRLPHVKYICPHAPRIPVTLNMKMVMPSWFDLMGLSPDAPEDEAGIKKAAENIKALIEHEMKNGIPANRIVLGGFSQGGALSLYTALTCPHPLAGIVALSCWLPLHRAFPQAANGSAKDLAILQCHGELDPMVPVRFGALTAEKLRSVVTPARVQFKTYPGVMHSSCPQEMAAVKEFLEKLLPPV
p97 inhibitor: blocks human p97 ATPase activity; recombinant p97 ATPase, Kinase-Glo ATP luminescence, 3 h; P55072; actives 0.42% (n = 220,000); inhibition, % at 8 µM; in the data active = inhibition above about 15%;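 note: 0% = DMSO vehicle and 100% = wells lacking enzyme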
LYPLA1 inh: blocks human lysophospholipase 1, a PME1 counter-screen | AID 2174 | inhibition, % at 5.9 µM | recombinant LYPLA1, FP-Rh probe fluorescence polarization | actives 0.16% (n = 320,000) | O75608;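 active = inhibition above the mean of all tested compounds plus 3 SD, set per campaign, cut at about 14% in these data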;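 note: inhibitors block serine hydrolase probe labeling of LYPLA1 so polarization falls; 0% = enzyme with DMSO and 100% = wells lacking LYPLA1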
Target sequence (O75608 whole entry, looked up): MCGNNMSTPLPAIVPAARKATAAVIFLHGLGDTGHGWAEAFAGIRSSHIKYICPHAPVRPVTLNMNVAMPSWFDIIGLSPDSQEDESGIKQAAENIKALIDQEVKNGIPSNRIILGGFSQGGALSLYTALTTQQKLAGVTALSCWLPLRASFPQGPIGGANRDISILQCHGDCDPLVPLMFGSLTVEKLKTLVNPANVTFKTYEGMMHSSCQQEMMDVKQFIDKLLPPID
LYPLA2 conf: counter-screen for PME1 inhibitors: confirmation of human LYPLA2 inhibitors; actives 72% (n = 1,100); AID 2232; inhibition, % at 5.9 µM; shares compounds with LYPLA2 inh; recombinant LYPLA2, FP-Rh probe fluorescence polarization;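 active = mean inhibition across replicates above the hit cutoff set in the primary screen, cut at about 26% in these data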;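 note: blocked labeling of the enzyme by serine hydrolase FP-Rh probe lowers polarization; 0% = enzyme with DMSO and 100% = wells lacking LYPLA2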
LYPLA2 gel ABPP: LYPLA2 (human) inhibition, late stage results. AID 652029. rhLYPLA2 in mouse brain proteome, gel ABPP FP-Rh. inhibition, % at 20 µM. shares compounds with LYPLA2 inh. actives 30% (n = 150);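 active = inhibition of LYPLA2 enzyme probe labeling above about 50%, limit read from the data; inactive = inhibition below that limit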;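 note: loss of FP-Rh probe labeling of the LYPLA2 gel band measured as band density; 0% = DMSO only control band and 100% = blank gel background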
An asterisk follows results filed as active.

What do the screens show for `Cn1c2c(c(=O)n(C)c1=O)C(C(F)(F)F)(C(F)(F)F)N=C(c1ccc(Cl)cc1)N2`?
Redox H2O2 prof: 1.4; LYPLA2 inh: 55.9*; p97 inhibitor: 0.3; LYPLA1 inh: -0.5; LYPLA2 conf: 1.1

How did CSc1ccc(/C=C(/NC(=O)c2ccc(C)cc2)C(=O)Nc2cccc(C)c2)cc1 do in these assays?
Redox H2O2 prof: 0.8; LYPLA2 inh: -6.9; p97 inhibitor: -4.8; LYPLA1 inh: -8.4

What do the screens show for `O=C(c1ccc(CNc2c(N3CCCC3)c(=O)c2=O)cc1)N1CC=C(c2ccccc2)CC1`?
LYPLA2 inh: 47.0*; p97 inhibitor: 7.7; LYPLA1 inh: 11.9; LYPLA2 conf: 52.5*; LYPLA2 gel ABPP: 21.0

How did Cc1ccc(NC(=O)c2cccc(Oc3ccc([N+](=O)[O-])cc3)c2)c(C(=O)O)c1 do in these assays?
LYPLA2 inh: 25.9*; LYPLA1 inh: 0.0; LYPLA2 conf: 38.1*

Results for O=C(Nc1ncccc1O)c1cccc(S(=O)(=O)N2CCc3ccccc32)c1 ?
Redox H2O2 prof: 1.0; LYPLA2 inh: 26.5*; p97 inhibitor: -3.1; LYPLA1 inh: -1.5; LYPLA2 conf: -5.2

How did Cc1cc2ncn(CC3CC3(Cl)Cl)c2cc1C (centres undefined) do in these assays?
Redox H2O2 prof: 0.2; LYPLA2 inh: 2.2; p97 inhibitor: -1.7; LYPLA1 inh: 2.1

Results for CCOC(=O)Cc1csc(SCC(=O)NC2CCS(=O)(=O)C2)n1 (centres undefined) ?
LYPLA2 inh: -3.2; LYPLA1 inh: 1.4

What do the screens show for `Cc1cc(C)cc(C(=O)NC(CC(N)=O)c2ccc(NC3CCCC3)c([N+](=O)[O-])c2)c1` (centres undefined)?
LYPLA2 inh: -1.9; LYPLA1 inh: -0.2

What do the screens show for `CC1=NN2C(=N)/C(=C\c3ccc(SCc4ccccc4)o3)C(=O)N=C2S1`?
Redox H2O2 prof: 0.8; LYPLA2 inh: 2.4; p97 inhibitor: 2.2; LYPLA1 inh: -3.2

Results for Cc1ccc(NC(=O)CCC(=O)OCC(=O)c2ccc(Oc3ccc([N+](=O)[O-])cc3)cc2)c(C)c1 ?
Redox H2O2 prof: 0.5; LYPLA2 inh: 29.0*; p97 inhibitor: -1.6; LYPLA1 inh: -0.4; LYPLA2 conf: 25.9*

How did C=CCn1c(C)cc(C(=O)COc2ccc(C)nc2[N+](=O)[O-])c1C do in these assays?
Redox H2O2 prof: -0.2; LYPLA2 inh: 22.3; p97 inhibitor: -1.9; LYPLA1 inh: 3.8

How did O=C(CCCCCCCCN1C(=O)c2ccccc2C1=O)N1CCOCC1 do in these assays?
LYPLA2 inh: 3.3; p97 inhibitor: 0.2; LYPLA1 inh: -1.0

What do the screens show for `O=C(c1ccc(CNS(=O)(=O)c2ccccc2)cc1)N1CCN(Cc2ccccc2)CC1`?
Redox H2O2 prof: 0.0; LYPLA2 inh: 32.7*; p97 inhibitor: -1.2; LYPLA1 inh: 0.2; LYPLA2 conf: 32.2*

Results for COc1ccc(Cn2c(-c3ccco3)nc3c(c(=O)c4ccccc4n3C)c2=O)cc1 ?
LYPLA2 inh: 2.2; p97 inhibitor: 2.7; LYPLA1 inh: 0.1

What do the screens show for `Cc1ccc(C)c(S(=O)(=O)N2CCN(CC(=O)NC(C)c3ccccc3)CC2)c1` (centres undefined)?
LYPLA2 inh: -6.0; LYPLA1 inh: -5.1

How did C#CCOCCOCCOCCNc1nc(N2CCN(C(=O)CCCCCCCCCCNC(=O)[C@H]([C@@H](C)CC)n3cc(CCCCCN)nn3)CC2)nc(N2CCN(C(=O)CCCCCCCCCCNC(=O)[C@H]([C@@H](C)CC)n3cc(CCCCN=C(N)N)nn3)CC2)n1 do in these assays?
LYPLA2 inh: 56.8*; LYPLA1 inh: 10.8; LYPLA2 conf: 56.3*

How did Cc1ccc(OCC(=O)c2cc(C)n(-c3ccccc3)c2C)c([N+](=O)[O-])n1 do in these assays?
Redox H2O2 prof: -0.3; LYPLA2 inh: 20.6; p97 inhibitor: -0.8; LYPLA1 inh: 3.7

What do the screens show for `CC(=O)N1CCN(c2ccc(NC(=O)c3cc4ccccc4o3)cc2)CC1`?
LYPLA2 inh: 8.3; LYPLA1 inh: 3.6

Results for Fc1cccc(Nc2nc(Cl)nc(Cl)n2)c1 ?
Redox H2O2 prof: -1.5; LYPLA2 inh: 0.4; p97 inhibitor: 0.7; LYPLA1 inh: 1.4

How did Cc1ccc(-c2nnc(NCc3nc4ccccc4[nH]3)c3ccccc23)cc1S(=O)(=O)N(C)C do in these assays?
Redox H2O2 prof: 0.3; LYPLA2 inh: -7.5; p97 inhibitor: 10.2; LYPLA1 inh: -7.8

Results for Cc1cc(N2CCN(c3ccc(C(F)(F)F)cc3[N+](=O)[O-])CC2)c2ccccc2n1 ?
LYPLA2 inh: 29.3*; LYPLA1 inh: 2.5; LYPLA2 conf: 25.8*

Results for CC(C)(C)OC(=O)NC(CCCCNC=O)C(=O)O (centres undefined) ?
Redox H2O2 prof: 1.7; LYPLA2 inh: 80.7*; p97 inhibitor: -5.5; LYPLA1 inh: 9.2; LYPLA2 conf: 3.3

Results for COc1cccc(S(=O)(=O)NCc2ccc(C(=O)N3CCN(c4ccccc4OC)CC3)cc2)c1 ?
LYPLA2 inh: 57.5*; LYPLA1 inh: 0.1; LYPLA2 conf: 69.9*; LYPLA2 gel ABPP: 34.0

How did O=[N+]([O-])c1cc(-n2cnnn2)ccc1N1CCC(Cc2ccccc2)CC1 do in these assays?
Redox H2O2 prof: -8.8; LYPLA2 inh: 28.0*; p97 inhibitor: -8.7; LYPLA1 inh: 1.9; LYPLA2 conf: 33.9*

What do the screens show for `Cc1nc2c(C(=O)NCc3ccccc3)c[nH]n2c(=O)c1Cl`?
Redox H2O2 prof: 1.0; LYPLA2 inh: -0.9; p97 inhibitor: 3.9; LYPLA1 inh: -4.5

What do the screens show for `O=C(NNC(=S)NC(=O)c1ccc(F)cc1)c1cccnc1`?
LYPLA2 inh: -3.5; LYPLA1 inh: 0.7

What do the screens show for `CC1=NN(c2ccc(C(=O)O)c(N)c2)C(=O)C1`?
Redox H2O2 prof: -1.0; LYPLA2 inh: 7.9; p97 inhibitor: 10.2; LYPLA1 inh: 1.5

What do the screens show for `COc1ccc(N2CCN(C(=O)c3ccc(CNS(=O)(=O)c4cccc(OC)c4)cc3)CC2)cc1`?
LYPLA2 inh: 31.2*; LYPLA1 inh: 0.0; LYPLA2 conf: 16.1

What do the screens show for `COc1ccc(CCNC(=O)COc2ccc(-c3ccc(C)cc3)cc2)cc1OC`?
Redox H2O2 prof: 2.8; LYPLA2 inh: 45.4*; p97 inhibitor: -4.1; LYPLA1 inh: -0.4; LYPLA2 conf: 40.5*

How did CCC(=O)Nc1c(C#N)c2nc3ccccc3nc2n1-c1ccccc1C do in these assays?
Redox H2O2 prof: -0.4; LYPLA2 inh: -6.0; p97 inhibitor: 1.8; LYPLA1 inh: -3.8

How did Cc1ccc(NC(=O)CCC(=O)OCC(=O)c2ccc(Oc3ccc([N+](=O)[O-])cc3)cc2)cc1 do in these assays?
Redox H2O2 prof: 0.8; LYPLA2 inh: 25.1; p97 inhibitor: 5.6; LYPLA1 inh: -1.3

Results for Cc1ccc(C(=O)N2CCCC(N3CCN(c4cccc(C(F)(F)F)c4)CC3)C2)s1 (centres undefined) ?
LYPLA2 inh: 42.2*; LYPLA1 inh: 10.4; LYPLA2 conf: 38.9*
